Data published in the supplement of paper PMC3334620.
The full ranking holds about 33,000 sequences; the median of “E-score (-0.5 to 0.5)” is about -0.032, and the highest 2% start at about 0.36. The sample holds the highest values, similar sequences and a random draw of the others, so the mix is not that of the screen.

Molecular target: T1, Sko1 (UniProt Q02100)
T1 sequence: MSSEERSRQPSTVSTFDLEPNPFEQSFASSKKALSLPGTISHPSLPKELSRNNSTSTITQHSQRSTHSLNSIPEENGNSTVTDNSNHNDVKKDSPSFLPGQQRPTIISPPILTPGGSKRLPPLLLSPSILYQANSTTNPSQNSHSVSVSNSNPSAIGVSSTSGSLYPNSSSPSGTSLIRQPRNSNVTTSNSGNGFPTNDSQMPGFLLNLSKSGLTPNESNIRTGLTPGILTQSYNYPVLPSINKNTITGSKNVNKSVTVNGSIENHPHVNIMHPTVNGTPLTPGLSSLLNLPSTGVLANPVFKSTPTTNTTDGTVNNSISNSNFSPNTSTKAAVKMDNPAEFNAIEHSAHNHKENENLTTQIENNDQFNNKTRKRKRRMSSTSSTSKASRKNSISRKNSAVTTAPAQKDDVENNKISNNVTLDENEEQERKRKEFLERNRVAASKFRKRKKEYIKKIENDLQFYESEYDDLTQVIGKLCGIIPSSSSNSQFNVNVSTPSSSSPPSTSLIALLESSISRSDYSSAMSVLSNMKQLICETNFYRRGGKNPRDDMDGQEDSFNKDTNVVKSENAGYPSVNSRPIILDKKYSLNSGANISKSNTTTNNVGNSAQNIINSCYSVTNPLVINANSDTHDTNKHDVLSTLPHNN
Test: PBM E-score (8-mer binding enrichment) (E-score (-0.5 to 0.5)); higher = stronger / more preferred TF binding
Conditions: protein concentration: 200 nM; construct: GST-full length
Protocol: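 Universal 'all 10-mer' protein binding microarrays (Agilent AMADID 015681) probed with GST-tagged S. cerevisiae TFs (full-length or DBD) made by in vitro transcription/translation (PURExpress), about 100-200 nM. Bound TF was detected with fluorescent anti-GST. Each ungapped 8-mer (which stands for itself and its reverse complement) is scored by the PBM enrichment score (E-score), a modified Wilcoxon-Mann-Whitney statistic from -0.5 to +0.5, computed with the Universal PBM Analysis Suite. Scale: above 0.35 generally sequence-specific binding.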

Sequence | PBM E-score
CACTTACA | 0.164
ATGATGCA | 0.376
GTTACATA | 0.251
ATTCGTCG | 0.22
CGATCCGC | -0.0715
AGACGCCA | 0.0116
AGGTTTTG | -0.0965
CATTGACA | -0.0852
ACATTACG | 0.425
GCTAGAGA | -0.0277
CCGACGTA | 0.415
ACATTGAA | 0.166
ACCGTACA | 0.0593
ATGTCCAA | 0.0296
CTGTAATA | 0.042
TATGAGCA | 0.00789
GAACGTAA | 0.428
ATGGCGTC | 0.392
ACGCAATA | 0.45
CCGTTATC | -0.00855
TCCGTACA | 0.0313
GTGTTCTA | 0.0982
GCATCATA | 0.366
CGTATACG | 0.393
AGCGTTAT | 0.0494

Sequence | PBM E-score
ATCGTATA | 0.197
AGATAGCC | -0.299
ACGTCGAG | 0.254
GTGGCGCA | 0.0382
GCGTGTGA | 0.107
AATTACGG | 0.26
CCGTCATC | 0.36
GGTAAACA | 0.136
ACTGAAGT | -0.0247
ACGCCCTC | -0.134
ATGTACAT | 0.32
TGGCGTAA | 0.414
ATCACGGA | 0.126
TCGACGCA | 0.0313
GCATAAAC | 0.166
CGTTAATC | 0.168
CGGCGTGA | -0.0945
GAACGTAC | 0.254
GTTGCGGA | 0.0145
ATGGCGTG | 0.336
ATCATAGA | 0.205
AACTTTAG | 0.247
AACGACGT | 0.411
GTTACGAA | 0.378
TAATGCAA | 0.0655

Sequence | PBM E-score
ACGATGAC | 0.336
ATAGCGGA | -0.0894
ATACATCG | 0.196
AGGAGATC | -0.214
CGCGGAAC | -0.165
AAGTCACT | 0.144
CAAGAGCA | -0.0878
ATCACGCG | 0.254
CGTCATAC | 0.486
CCGCTTCC | -0.273
ATCGTCAC | 0.385
ATGGCAGG | -0.281
GCGTCGTA | 0.234
GATGACGC | 0.473
ACGCACGC | 0.316
CCGTGTAG | -0.181
ATTCTAGG | 0.0401
CATGCCAG | -0.191
GAAGGAAC | -0.138
CATATGAC | 0.404
ACGTGAAG | 0.326
AATCTCAC | -0.0325
GCAGCGGA | -0.11
CCTCGTCG | -0.233
CCGTATAC | 0.0259

Sequence | PBM E-score
ATTCGTCA | 0.464
ACTAAAGG | -0.0392
CCGATTCC | -0.0807
GAGATCCC | -0.171
GCGTTATA | 0.194
ACGTGTTA | 0.434
ACCCGAGC | -0.224
CGGTGGAA | -0.188
CCCACGGA | -0.0825
CAGTCATA | 0.0103
ATGCGTAA | 0.437
CATGACTA | 0.0134
ACGTGGTC | 0.364
CGTCAACG | 0.389
CATGACAA | -0.00914
AGGTTGTA | 0.15
AAGGGAAG | 0.0269
CGTACGAA | 0.269
AAAAGAAT | 0.115
ACGCCAAG | -0.0349
ATGTATAC | 0.247
CCTGAGGC | -0.278
AGTCCTTC | -0.375
GACGTCCC | 0.217
ACGCAAGC | 0.327

Sequence | PBM E-score
ACAGCTGT | -0.245
AAATTACG | 0.439
CTGACGGC | -0.167
CAGCCCTC | -0.334
AACTCTAT | -0.186
CGTAGACA | 0.264
ACGTACCT | 0.377
TAGAGAGA | -0.0704
AAGTGTAG | 0.0389
AAACTGAG | -0.159
CGTTTACA | 0.138
GGGCCAGA | -0.278
AAATGATG | 0.373
CAAGTATG | 0.0253
GGTAACTA | 0.0515
AGACGTTA | 0.283
CGCGTATC | 0.232
AGTAATCC | 0.0657
GAGCAGGA | -0.112
CTCGTAAG | 0.243
CATACGCC | 0.182
CACACGTG | 0.386
CAATGATA | 0.254
CGTACTCC | 0.201
AAGTACGC | 0.193

Sequence | PBM E-score
AATCACGA | 0.0581
CATAAGCA | -0.085
CTCACGTA | 0.356
AGTTGTGA | 0.0903
GGTAGCCA | -0.238
CGTTCAAC | 0.112
AGATGACA | 0.256
CTACGTGA | 0.404
TGTAATAA | 0.28
ATCGCGTA | 0.326
GTACATAA | 0.306
GGCCCAAC | -0.146
CATAGAAC | -0.15
AAAGACTA | 0.026
AAGGTGCT | -0.238
CGTCACAG | 0.438
TCACGACA | 0.212
GCGTCAAA | 0.274
AATCGTCT | 0.0851
ACGTCACG | 0.486
ACCGTAAG | 0.123
AGGGTACT | -0.236
GCGTATAA | 0.271
AACGTAGT | 0.414
ACGTTACA | 0.359

Sequence | PBM E-score
ACCGCCTC | -0.312
ATGTACGA | 0.143
TATACGAA | 0.301
CATACCCA | 0.108
AACCGCTT | -0.113
AATACGTC | 0.464
ATACGAAA | 0.346
CTAACTTC | 0.0478
ACGTGTAT | 0.414
ACCTATAT | 0.257
AATTACGC | 0.44
ACACTACT | -0.0134
CGAACGTA | 0.361
TCGTAAGA | 0.199
GGTGGCAA | -0.169
ATAATGAG | 0.114
GATCAGCA | -0.0416
ATGTGACC | -0.0234
CCACTGTC | -0.185
GCAGTAGA | -0.0999
CAAGTACC | -0.0542
AGAATACG | 0.304
GATTCGTA | 0.251
